Compound activity from PubChem.
Pf growth 96h – P. falciparum growth inhibition at 96 hours; Potency, µM (highest dose often 28.7 µM), actives largely listed as inhibitors; P. falciparum luciferase reporter growth, 96 h; 6.9% of 320,000 active; AID 504834
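Delayed-death screen, second-generation endpoint: infected erythrocytes, 2% hematocrit, 0.05% parasitemia final; 96 hours at 37 C, 5% CO2; luciferase detection reagent; luminescence decrease equals reduced growth.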
CHX counter – counter-screen hit for Shiga toxin inhibitors, cycloheximide; cell reporter, cycloheximide protein synthesis inhibition counterscreen; max response, %; 12% of 300,000 active; in the data active = max response mostly above about 13%, no sharp cut-off; inactive = mostly below about 14%; also: read at 38.3 µM for the half of the compounds with a filed dose
Shiga inhibitor – blocks Shiga toxin action in Vero cells | Vero cells, Shiga toxin protein synthesis inhibition reporter | inhibition, % at 38.7 µM | 9.2% of 290,000 active; in the data active = inhibition mostly above about 28%, no sharp cut-off; inactive = mostly below about 43%
Pf growth 48h – P. falciparum growth inhibition at 48 hours (one generation) | P. falciparum luciferase growth in erythrocytes, 48 h | Potency, µM (titrated, usually from 28.7 µM), most hits filed as inhibitors | 5.9% of 310,000 active | AID 504832
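Growth was read as firefly luciferase luminescence after a 48 h, 37 C, 5% CO2 exposure of compounds to reporter-bearing P. falciparum cultures (0.1% parasitemia, 2% hematocrit final) in Albumax-supplemented RPMI 1640.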
Each line names hits and unclear results; the compound was inactive in the other large screens; ! = a repeat was not active. This is a sample that favours compounds with a hit; in the whole collection about 21% have one here. Unless noted, calls follow the shape of the dose curve; as a rule, active = well fitted inhibition curve with a large enough effect; inconclusive = small, poorly fitted or top-dose-only effect, or another doubt; inactive = no such curve, though single readings can be large or run the other way.

NNC(=O)CN1CCCc2ccccc21	CHX counter 69.0, Shiga inhibitor 92.4
O=C(CCc1nnc2ccc(N3CCCC3)nn12)Nc1cc(F)ccc1F	none
Cc1ccc(NC(=O)CCC(=O)Nc2ccc(C)cc2)cc1	Pf growth 96h inconclusive
CC1C=CCC2C(=O)N(c3ccccc3OC(=O)c3ccco3)C(=O)C12 (stereo not given)	none
CCn1cnc2cc(NCc3ccc(Br)cc3)ccc21	CHX counter 40, Shiga inhibitor 67
COC(=O)CCC(=O)OC1(C)C(=O)C2=CN(CCCOC(C)C)C(c3ccc(OC)cc3)=CC2=C(Br)C1=O (stereo not given)	Pf growth 96h 11.7µM, Pf growth 48h inconclusive
CCc1cc(=O)oc2cc(C)cc(OCC(=O)NCc3ccccn3)c12	Pf growth 96h inconclusive
Cc1cccc(NC(=S)NC(=O)c2cccs2)n1	CHX counter 24, Shiga inhibitor 115
Cc1cc2oc(=O)cc(C)c2cc1NC(=O)CCl	Pf growth 96h 4.7µM, CHX counter 30, Pf growth 48h inconclusive
O=C(NNc1nc2c(F)cc(F)cc2s1)c1ccccc1	none
CC(c1ccccc1)n1c(-c2ccc(C(C)(C)C)cc2)n[nH]c1=S (stereo not given)	Pf growth 96h 4.7µM
COC(=O)c1sc2nc3c(cc2c1N)C(=O)CC(C)(C)C3	none
NNC(=O)COc1cccc2cccnc12	none
COc1cccc(C(=O)C2CCCN(Cc3cn(CC(N)=O)c4ccccc34)C2)c1 (stereo not given)	Pf growth 48h inconclusive
Cc1[nH]c2ccccc2c1/C=N/Nc1nc(N2CCCCC2)nc(N2CCCCC2)n1	none
O=C(COc1ccc(Cl)cc1)Nc1ccc2c(c1)C(=O)NC2=O	Pf growth 96h inconclusive
O=C(Cc1ccccc1F)NC1CCCN(Cc2ccc(Cl)cc2)C1 (stereo not given)	Pf growth 96h inconclusive, Pf growth 48h inconclusive
CCc1ccc(C(=O)NNC(=O)CCN2CCN(Cc3ccccc3)CC2)cc1	Pf growth 48h 2.33µM
C=CCN1C=CC(=CC=C(C#N)C#N)C=C1	CHX counter 20.8, Shiga inhibitor 74.1
CC(C)(C)NC(=O)CCN(/N=C/c1ccccc1F)C1=NS(=O)(=O)c2ccccc21	none
COc1cccc(NC(=O)C(=O)N/N=C/c2ccc3c(c2)OCO3)c1	Pf growth 96h 10µM, CHX counter 26
O=c1[nH]c(COc2ccc(Cl)cc2Cl)nc2ccccc12	CHX counter 38, Shiga inhibitor 41
CC(=O)c1ccc(NC(=O)CSc2nnc(NC(=O)C3CC3)s2)cc1	Pf growth 96h inconclusive
CC(=O)Nc1ccc(/C(C)=N/Nc2nc(Nc3ccccc3)nc(N3CCOCC3)n2)cc1	Pf growth 48h 2.08µM
O=C(Nc1ccccc1)N1CCCN(c2ccc(C(F)(F)F)cc2[N+](=O)[O-])CC1	Pf growth 96h 10µM, Pf growth 48h 13µM
O=C(Nc1ccccc1F)c1ccc(O)c2ncccc12	Pf growth 96h 1.5µM, Pf growth 48h 4.1µM (no result: CHX counter, Shiga inhibitor)
CCOc1ccc2[nH]c3ncccc3c(=O)c2c1	Shiga inhibitor 39.7, Pf growth 48h inconclusive
O=C(N/N=C/c1ccc2c(c1)OCO2)C(=O)Nc1ccccc1Cl	none
Cc1nc(CCNC(=O)c2cccs2)cs1	none (no result: Pf growth 96h)
Cc1cccc(OCCSc2ncnc3nc[nH]c23)c1	CHX counter 15
O=C1CC(c2ccccc2)Sc2nc3ccccc3n21 (stereo not given)	CHX counter 41, Shiga inhibitor 99
COc1ccc(C(c2sc3ncnn3c2O)N2CCN(c3ccccc3F)CC2)cc1OC (stereo not given)	CHX counter 20, Pf growth 48h inconclusive
COc1ccc(C(=O)/C=C/c2ccc(OC)cc2OC)c(O)c1	CHX counter 43.0, Shiga inhibitor 72.3
CCc1ccc(NC(=O)c2c(C(=O)Nc3ccccc3)sc3nc(C)cc(=O)n23)cc1	Pf growth 48h inconclusive
COc1cc(C)c(NC(=O)C2CCN(S(=O)(=O)c3cccs3)CC2)cc1OC	none (no result: CHX counter, Shiga inhibitor)
CC(C)CC(=O)Nc1nnc(S(=O)(=O)N2c3ccccc3CC2C)s1 (stereo not given)	Pf growth 96h 9.3µM
CC(=O)N1CCN(c2ccc([N+](=O)[O-])cc2)CC1	Pf growth 48h inconclusive
CC(C)(C)OC(=O)N1CCC(CNC(=O)c2cccs2)CC1	none
Clc1cccc(Nc2ncnc3ccc(Br)cc23)c1	Pf growth 96h 4.1µM, Pf growth 48h 3.7µM
N/C(=N\OC(=O)c1ccc(F)cc1)c1cccc([N+](=O)[O-])c1	CHX counter 31, Shiga inhibitor 57
COc1ccccc1CC(=O)N1CCN(C(=O)c2ccco2)CC1	Pf growth 96h inconclusive
CCCC1CCC(c2ccc(OCC)cc2)=CC1=O (stereo not given)	CHX counter 43, Shiga inhibitor 34
O=C1CCCC2=C1C1O[C@](CCCCN3C(=O)c4ccccc4C3=O)(Cc3c1ccc1ccccc31)O2	Pf growth 48h inconclusive
O=C(CC(=O)NN=C1CCCCCC1)NCc1cccnc1	none
CSc1ccc(C(=O)N2CCC(n3nccc3NC(=O)C3CC3)CC2)cc1	none
CN(Cc1ccccc1)C(=O)[C@@H]1CCCN1S(=O)(=O)c1ccc(Cl)cc1	none
CC1CC2(CCCCC2)Nc2ccc3ccccc3c21 (stereo not given)	Pf growth 48h 10.4µM
CCCNC(=O)COC(=O)c1cc(-c2ccc(OC)cc2)nc2ccccc12	CHX counter 13
CCO/C([O-])=N/c1sn[n+](C)c1C	none
O=C(NCCN1CCN(c2ccccc2)CC1)c1cccc(Cl)c1	none
CCN1CCN(C(=S)Nc2ccc([N+](=O)[O-])cc2)CC1	CHX counter 21
CCOC(=O)c1sc(NC(=O)c2sccc2C)cc1C	CHX counter 63, Shiga inhibitor 70 (no result: Pf growth 48h)
COc1ccc(-c2noc(CCC(=O)NCCc3cccc(C)c3)n2)cc1	none
CCOc1ccc(OCC)c(NC(=O)C2CCCN(C(=O)c3ccc(Cl)cc3)C2)c1 (stereo not given)	Pf growth 96h 9.28µM, Pf growth 48h inconclusive (no result: CHX counter, Shiga inhibitor)
CCCn1c(N2CCN(C(=O)Nc3ccc(Cl)cc3)CC2)nc2ccccc21	Pf growth 48h inconclusive
Cc1ccc(CNCC2CCCO2)o1 (stereo not given)	Pf growth 96h 13µM
COc1ccc(CC(=O)Nc2nnc(C(C)(C)C)s2)cc1OC	Pf growth 96h 4.7µM
C=CCNC(=O)c1c[nH]c2ccc(S(=O)(=O)N(C)c3ccc(OCC)cc3)cc2c1=O	Pf growth 48h inconclusive
COc1ccccc1OCCCC(=O)Nc1ccc([N+](=O)[O-])cc1Br	none
